Reference: PubChem BioAssay (NCI)
The panel holds about 83,000 compounds, 20% with a hit somewhere; the sample as a whole holds those more often.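 Values shown are percent growth following 48 h exposure of cells in 96-well plates to a single concentration of compound; below 10 was considered active.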 Active and inactive are the calls of the source.

The compounds below were run on CCRF-CEM leukemia (assay: NCI-60 one-dose screen, 48 h (100 = growth as untreated, 0 = no growth, -100 = all killed)). Details: 10 µM unless noted.
With `COc1cc(/C=C/C(=O)c2ccc(Nc3ncnc4ccccc34)cc2)cc(OC)c1` the growth was 20.6% (inactive).
With `COc1ccc(C(=O)c2cc3c(N)c(C(=O)Nc4cccc(OC)c4)sc3nc2C)cc1` the growth was 7.12% (active).
In the case of `CCC(C)N(CCNc1cc(OC)cc2cccnc12)CCC(C)C` (stereo unspecified), the growth is reported as 109% (inactive).
`S=c1[nH]cccc1-c1nnc2n1Nc1nc3ccccc3cc1CS2` was tested, and the growth was 105% (inactive).
In the case of `NC(=O)C1(N2CCCCC2)CCN(CCCC(=O)c2ccc(F)cc2)CC1`, the growth is reported as 0.142% (active).
`O=S(=O)(c1cccc(NC2=Nc3cccc4cccc2c34)c1)N1CCCC1` was tested, and the growth was 41.7% (inactive).
With `OC1(c2ccc(Cl)c(C(F)(F)F)c2)CCN(CCCC(c2ccc(F)cc2)c2ccc(F)cc2)CC1` the growth was -39% (active).
For `O=c1[nH]nc(-c2ccc(Br)cc2)cc1Cc1ccc(O)cc1`, the growth was -9.56% (active).
With `N/C(=N\N=C\c1cc2ccccc2s1)N/N=C/c1cc2ccccc2s1` the growth was 99.2% (inactive).
In the case of `COc1ccc(C(=O)c2cc3c(N)c(C(=O)Nc4ccc(Br)cc4)sc3nc2C)cc1`, the growth is reported as 88.5% (inactive).
`CC1=NNC(=O)C1CCC(=O)N/N=C(\C)c1ccc2ccccc2c1` (stereo unspecified) was tested, and the growth was 105% (inactive).
For `O=C(O)c1cn(C2CC2)c2cc(N3CCN(C(=O)C[n+]4cccc5ccccc54)CC3)c(F)cc2c1=O`, the growth was -37.5% (active).
For `COc1ccc(Cn2nc(-c3ccccc3)c3c2CCc2cnoc2-3)cc1`, the growth was 67.8% (inactive).
For `O=C(O)CNC(=O)CN1C(=O)c2ccccc2C1=O`, the growth was 81.1% (inactive).
`O=C1CCCCCCCCC(O)C(O)CCCC(c2cccs2)O1` (stereo unspecified) was tested, and the growth was 47.4% (inactive).
For `CC1CCN(C(=O)OCc2nc3nc(Cl)nc(N4CCOCC4)c3[nH]2)CC1`, the growth was -7.16% (active).
In the case of `COc1cc(C2CC(c3cccc(Nc4ccncc4)c3)=NN2c2cc(Cl)cc(Cl)c2)cc(OC)c1OC` (stereo unspecified), the growth is reported as -17.5% (active).
In the case of `COC(=O)Nc1ccc(NC(=O)OC)cc1`, the growth is reported as 68.1% (inactive).
`COc1ccc(C(=O)c2cc3c(N)c(C(=O)Nc4cccc(Cl)c4C)sc3nc2C)cc1` was tested, and the growth was 5.42% (active).
In the case of `COc1ccc(-c2nc(SC)nc(N3CCOCC3)c2C#N)cc1`, the growth is reported as 88.7% (inactive).
With `CC(=O)NCCCS(=O)(=O)O` the growth was 106% (inactive).
In the case of `Cn1c(COC(=O)NCCN2CCOCC2)nc2c(N3CCOCC3)nc(-c3ccccc3)nc21`, the growth is reported as -10.9% (active).
`CC(C)Sc1nc(NN)c(C#N)c(-c2ccccc2)n1` was tested, and the growth was 94.3% (inactive).
In the case of `COc1ccc(-c2nc(SCC(C)C)nc(N/N=C(/C)c3ccc(OC)c(OC)c3)c2C#N)cc1`, the growth is reported as 70.3% (inactive).
For `COc1cc2nnn3c4ncccc4c(N=O)c3c2cc1OC`, the growth was -13.4% (active).
With `COc1ccccc1-c1c(-c2ccc(Cl)cc2)c2cc3c(cc2[nH]c1=O)OCCO3` the growth was 41.7% (inactive).
With `O=S(=O)(NCCNc1nccc(-c2c(-c3ccc(F)c(O)c3)nc3sccn23)n1)c1ccccc1` the growth was 37.2% (inactive).
In the case of `CC(C)(O)C1CCCN1C(=O)c1ccccc1I` (stereo unspecified), the growth is reported as 41.1% (inactive).
For `O=C(OCc1nc2nc(Cl)nc(N3CCOCC3)c2[nH]1)n1ccnc1`, the growth was -12% (active).
With `Cc1c([N+](=O)[O-])cc(C(C)(C)C)cc1[N+](=O)[O-]` the growth was 106% (inactive).
In the case of `O=C(N/N=C/c1ccc(F)cc1)c1ccccc1Nc1cccc(C(F)(F)F)c1`, the growth is reported as 6.32% (active).
`COc1cccc(/C=C2\COc3ccc(-c4ccccc4)cc3C2=O)c1` was tested, and the growth was -32.7% (active).
In the case of `CN1CCN(c2cc(F)c(NC3=C(Cl)C(=O)c4ncccc4C3=O)c(F)c2)CC1`, the growth is reported as -18.2% (active).
`Cc1cc(NC(=O)c2cnc(N3CCN(CCOCCOCCOCCOCCC(=O)N[C@H](C(=O)N4C[C@H](O)C[C@H]4C(=O)N[C@@H](C)c4ccc(-c5scnc5C)cc4)C(C)(C)C)CC3)cn2)c2ncccc2c1` was tested, and the growth was -1.88% (active).
`COc1ccc(-c2ncc(-c3ccccc3)[nH]2)cc1OC` was tested, and the growth was 18% (inactive).
For `O=C(CN1CCOCC1)Nc1ccc2ncnc(Nc3ccc(Oc4cccc(F)c4)c(Cl)c3)c2c1`, the growth was 82.3% (inactive).
With `O=C1Nc2c(ccc(Cl)c2Cl)/C1=C/c1ccc(F)cc1` the growth was 93.5% (inactive).
`COc1ccc(-c2nc(N/N=C/c3c[nH]c4ccccc34)nc(N3CCOCC3)c2C#N)cc1` was tested, and the growth was 56.9% (inactive).

What follows are compounds tested on MOLT-4 leukemia in the same assay as above. Details: 10 µM unless noted.
In the case of `COc1cc(/C=C/C(=O)c2ccc(Nc3ncnc4ccccc34)cc2)cc(OC)c1`, the growth is reported as 19.1% (inactive).
With `COc1ccc(C(=O)c2cc3c(N)c(C(=O)Nc4cccc(OC)c4)sc3nc2C)cc1` the growth was 15.8% (inactive).
`CCC(C)N(CCNc1cc(OC)cc2cccnc12)CCC(C)C` (stereo unspecified) was tested, and the growth was 83.9% (inactive).
`S=c1[nH]cccc1-c1nnc2n1Nc1nc3ccccc3cc1CS2` was tested, and the growth was 104% (inactive).
In the case of `NC(=O)C1(N2CCCCC2)CCN(CCCC(=O)c2ccc(F)cc2)CC1`, the growth is reported as 26.8% (inactive).
With `O=S(=O)(c1cccc(NC2=Nc3cccc4cccc2c34)c1)N1CCCC1` the growth was 57% (inactive).
For `OC1(c2ccc(Cl)c(C(F)(F)F)c2)CCN(CCCC(c2ccc(F)cc2)c2ccc(F)cc2)CC1`, the growth was -25.8% (active).
For `O=c1[nH]nc(-c2ccc(Br)cc2)cc1Cc1ccc(O)cc1`, the growth was 17.9% (inactive).
`N/C(=N\N=C\c1cc2ccccc2s1)N/N=C/c1cc2ccccc2s1` was tested, and the growth was 101% (inactive).
For `COc1ccc(C(=O)c2cc3c(N)c(C(=O)Nc4ccc(Br)cc4)sc3nc2C)cc1`, the growth was 91.2% (inactive).
For `CC1=NNC(=O)C1CCC(=O)N/N=C(\C)c1ccc2ccccc2c1` (stereo unspecified), the growth was 88.9% (inactive).
In the case of `O=C(O)c1cn(C2CC2)c2cc(N3CCN(C(=O)C[n+]4cccc5ccccc54)CC3)c(F)cc2c1=O`, the growth is reported as 5.51% (active).
With `COc1ccc(Cn2nc(-c3ccccc3)c3c2CCc2cnoc2-3)cc1` the growth was 52.7% (inactive).
For `O=C(O)CNC(=O)CN1C(=O)c2ccccc2C1=O`, the growth was 91.8% (inactive).
`O=C1CCCCCCCCC(O)C(O)CCCC(c2cccs2)O1` (stereo unspecified) was tested, and the growth was 31% (inactive).
For `CC1CCN(C(=O)OCc2nc3nc(Cl)nc(N4CCOCC4)c3[nH]2)CC1`, the growth was 0.0264% (active).
In the case of `COc1cc(C2CC(c3cccc(Nc4ccncc4)c3)=NN2c2cc(Cl)cc(Cl)c2)cc(OC)c1OC` (stereo unspecified), the growth is reported as -22.7% (active).
For `COC(=O)Nc1ccc(NC(=O)OC)cc1`, the growth was 100% (inactive).
With `COc1ccc(C(=O)c2cc3c(N)c(C(=O)Nc4cccc(Cl)c4C)sc3nc2C)cc1` the growth was 8.51% (active).
`COc1ccc(-c2nc(SC)nc(N3CCOCC3)c2C#N)cc1` was tested, and the growth was 87.6% (inactive).
In the case of `CC(=O)NCCCS(=O)(=O)O`, the growth is reported as 104% (inactive).
In the case of `Cn1c(COC(=O)NCCN2CCOCC2)nc2c(N3CCOCC3)nc(-c3ccccc3)nc21`, the growth is reported as -16.2% (active).
With `CC(C)Sc1nc(NN)c(C#N)c(-c2ccccc2)n1` the growth was 97.4% (inactive).
For `COc1ccc(-c2nc(SCC(C)C)nc(N/N=C(/C)c3ccc(OC)c(OC)c3)c2C#N)cc1`, the growth was 55.3% (inactive).
`COc1cc2nnn3c4ncccc4c(N=O)c3c2cc1OC` was tested, and the growth was -14.9% (active).
For `COc1ccccc1-c1c(-c2ccc(Cl)cc2)c2cc3c(cc2[nH]c1=O)OCCO3`, the growth was 3.15% (active).
With `O=S(=O)(NCCNc1nccc(-c2c(-c3ccc(F)c(O)c3)nc3sccn23)n1)c1ccccc1` the growth was 52.8% (inactive).
`CC(C)(O)C1CCCN1C(=O)c1ccccc1I` (stereo unspecified) was tested, and the growth was -67.6% (active).
In the case of `O=C(OCc1nc2nc(Cl)nc(N3CCOCC3)c2[nH]1)n1ccnc1`, the growth is reported as 9.71% (active).
`Cc1c([N+](=O)[O-])cc(C(C)(C)C)cc1[N+](=O)[O-]` was tested, and the growth was 95.9% (inactive).
For `O=C(N/N=C/c1ccc(F)cc1)c1ccccc1Nc1cccc(C(F)(F)F)c1`, the growth was 7.44% (active).
For `COc1cccc(/C=C2\COc3ccc(-c4ccccc4)cc3C2=O)c1`, the growth was -28.2% (active).
For `CN1CCN(c2cc(F)c(NC3=C(Cl)C(=O)c4ncccc4C3=O)c(F)c2)CC1`, the growth was -22.7% (active).
In the case of `Cc1cc(NC(=O)c2cnc(N3CCN(CCOCCOCCOCCOCCC(=O)N[C@H](C(=O)N4C[C@H](O)C[C@H]4C(=O)N[C@@H](C)c4ccc(-c5scnc5C)cc4)C(C)(C)C)CC3)cn2)c2ncccc2c1`, the growth is reported as 1.53% (active).
`COc1ccc(-c2ncc(-c3ccccc3)[nH]2)cc1OC` was tested, and the growth was -81.9% (active).
In the case of `O=C(CN1CCOCC1)Nc1ccc2ncnc(Nc3ccc(Oc4cccc(F)c4)c(Cl)c3)c2c1`, the growth is reported as 64.8% (inactive).
For `O=C1Nc2c(ccc(Cl)c2Cl)/C1=C/c1ccc(F)cc1`, the growth was 76% (inactive).
With `COc1ccc(-c2nc(N/N=C/c3c[nH]c4ccccc34)nc(N3CCOCC3)c2C#N)cc1` the growth was 55.6% (inactive).
